Each structure is given as a SMILES string. Among all 1,400 compounds or so, fewer than 10 were called active. Another 11% or so got no clear call; they are omitted. The call rests on the fitted dose curve. Not all results are given here.

The nature of the assay: Assay for Inhibitors of Influenza NS1 Protein Function: Hit Validation. As to conditions: influenza NS1 function cell assay, 15-point titration; series mostly up to 32.9 µM. From the text:
NIH Chemical Genomics Center [NCGC]
NIH Molecular Libraries Probe Centers Network [MLPCN]
Assay Submitter (PI): Daniel Engel
Influenza is a world-wide public health problem and emerging forms of the virus have the potential to cause a pandemic of equal or greater magnitude to the outbreaks recorded in 1918, 1957 or 1968. Vaccine development is proceeding and there also exist two classes of anti-influenza compounds. However these therapeutic modalities are neither fully effective nor widely enough available to fulfill global needs. In addition their potential usefulness against newly emergent strains is not known. Efforts are needed to develop novel agents against influenza virus, including broad-spectrum agents. Identification of small molecules that inhibit NS1 function either directly or by interfering with specific cellular pathways may be a key to increasing our defense against the virus.
We have miniaturized and optimized a cell based assay in which NS1 from influenza A is expressed in the budding yeast S. cerevisiae. NS1 is a multi-functional protein that counters the host innate immune response and facilitates viral versus cellular gene expression. Expression of NS1 causes a pronounced slow growth phenotype in yeast due to its intrinsic molecular activities. Small molecules that suppress the slow growth phenotype can be identified by a straightforward growth recovery assay using optical density (OD) as the measurement. The same yeast strain not expressing NS1 was used as positive control in the yeast growth recovery assay. The present experiment attempted to confirm the activity of compounds observed in the primary screen.
The yeast S. cerevisiae control and NS1 expressing cells were kindly supplied by laboratory of Dr. Daniel Engel, University of Virginia. Yeast starter cultures were stored in single use aliquots at -80C.
1. Yeast culture medium per liter: 1.2 g Yeast Nitrogen Base (w/out amino acids and Ammonium Sulphate), 5.0g Ammonium Sulphate, 0.77g -URA DO (drop-out) Supplement, adjust pH to 6.0. Adjust to 2% glucose prior to inoculating with yeast.
2. Yeast assay medium: 1.2 g Yeast Nitrogen Base (w/out amino acids and Ammonium Sulphate), 5.0g Ammonium Sulphate, 0.77g -URA DO (drop-out) Supplement, adjust pH to 6.0. Adjust to 2% D-galactose prior to inoculating with yeast.
1. Inoculate 100 mls of yeast culture medium with 1 ml of frozen yeast aliquote. Incubate overnight at 30C, 250RPM.
2. Harvest overnight culture at 4000 RPM and wash pellet with 15 mls H2O 3x.
3. Re-suspend washed pellet in 10 mls of yeast assay medium.
4. Prepare a 1:100 dilution of re-suspended culture in yeast assay medium.
5. Dispense 3.5 ul per well of reagents in step 4 in columns 2-48 in a black clear bottom 1536 well plate.
6. Dispense 3.5 ul per well of yeast assay medium in column 1 only.
7. Transfer 23 nl of compound per well.
8. Dispense 3.5 ul per well of yeast assay medium in columns 1-48.
9. Read plate using Viewlux protocol for optical density 600 (OD600) using excitation filter 600nm.
Turning to `Cc1cccc(N=C2NN=C(c3c[nH]c4ccccc34)CS2)c1`, the compound was called inactive.

As to `Cc1ccc(-c2ccc(=O)n(CC(=O)NCCCN3CCCCC3)n2)cc1`, the call was inactive.

Regarding `CC(C)CCN(C(=O)c1csnn1)C(C(=O)NC1CCCC1)c1ccccc1` (stereo unspecified), the call was inactive.

`COc1ccccc1C(=O)Nc1ccnn1C1CCN(C(=O)C(C)(C)C)CC1`: the compound was called inactive.

Turning to `COc1ccc(C(C(=O)NC2CCCCC2)N(C(=O)Cc2c[nH]c3ccccc23)c2ccccc2)cc1OC` (stereo unspecified), the compound was called inactive.

Consider `O=C1c2cccc(OCC(=O)N3N=C(c4cccs4)CC3c3ccc(F)cc3)c2CCN1Cc1ccccc1` (stereo unspecified), for which the call was inactive.

For `COc1cccc(OC)c1C(=O)Nc1nnc(C(C)C)s1`, the result was inactive.

As to `Cn1c(CC(=O)Nc2ccccc2)nnc1SCC(=O)c1ccccc1`, the result was inactive.

Consider `COc1cc2c(cc1NC(=O)CN1CCN(S(=O)(=O)c3ccc(F)cc3)CC1)oc1ccccc12`, for which the compound was called inactive.

On to `CCCc1cc(=O)[nH]c(SCC(=O)c2cc(C)n(CCC)c2C)n1`, for which the compound was classed as inactive.

For `Cc1cccc([C@@H]2[C@@H]3C(=O)N(Cc4ccccc4)C(=O)[C@@H]3[C@]3(C)C(=O)N(c4ccc(Br)cc4)C(=O)N23)c1`, the compound was classed as inactive.

For `Nc1cccc(-c2cc(-c3ccccc3)nc(-c3cccc(N)c3)n2)c1`, the result was inactive.

With `COc1ccc(S(=O)(=O)Nc2c(C)n(C)n(-c3ccccc3)c2=O)cc1`, the compound was classed as inactive.

With `Cc1cccc(-n2c(SCC(=O)Nc3cccc(S(=O)(=O)NC4=NCCCCC4)c3)nc3ccccc3c2=O)c1C`, the call was inactive.

On to `O=C1NC(=O)N(CCc2ccc(F)cc2)C(=O)/C1=C/C=C/c1ccccc1`, for which the compound was called inactive.

With `COCCn1c(C)cc(C2=NNC(=Nc3ccc(F)cc3)SC2)c1C`, the compound was classed as inactive.

For `CCOc1ccc(Nc2nc(Cl)nc(N3CCN(c4ccc(OC)cc4)CC3)n2)cc1`, the compound was called inactive.

For the compound `COC(=O)c1c(NC(=O)c2cccs2)sc2c1CCCC2`, the call was inactive.

For the compound `CC(C(=O)O)N1C(=O)c2cccc3cccc1c23` (stereo unspecified), the call was inactive.

In the case of `COCCN1C(=O)c2oc3c(C)cc(C)cc3c(=O)c2C1c1cccc(O)c1` (stereo unspecified), the compound was classed as inactive.

In the case of `Cc1cc2cc(CNC(=O)c3cccs3)ccc2[nH]1`, the outcome was inactive.

On to `COc1ccc(-n2c(C)cc(C(=O)CSc3nnc(-c4cccs4)o3)c2C)cc1`, for which the compound was called inactive.

Consider `Cc1ccc2c(c1)N(S(=O)(=O)c1cc(-c3cc(C)no3)ccc1C)CCO2`, for which the result was inactive.

`C1=C(N2CCOCC2)/C(=C/c2nc3ccccc3[nH]2)CC1`: the outcome was inactive.

Regarding `Cc1ccccc1C(OCC(O)CN1CCCCC1CCO)c1ccccc1` (stereo unspecified), the compound was called inactive.

For `CCc1ccc(S(=O)(=O)Nc2cc3c(cc2N2CCCCC2)n(C)c(=O)c(=O)n3C)cc1`, the call was inactive.

For `CC[C@@H](C)[C@@H](C(=O)N1CCN(C(=O)OC(C)(C)C)CC1)n1cc(CCC(=O)O)nn1`, the compound was called inactive.

Take `N#Cc1c(-c2cccs2)nc(SCC(=O)c2ccc(Br)cc2)[nH]c1=O`: the call was inactive.

In the case of `CN1CCN(C(=O)COc2ccc(C(C)(C)C)cc2Br)CC1`, the compound was called inactive.

Consider `CC(C)c1c(O)nc(SCCOc2ccc(Cl)cc2)[nH]c1=O`, for which the compound was classed as inactive.

Turning to `Cc1cc(=O)[nH]c(SCc2cc(Cl)ccc2OC(F)F)n1`, the compound was classed as inactive.

In the case of `O=C(CSC1=Nc2ccccc2C2=NC(CC(=O)NCc3ccco3)C(=O)N12)NCc1ccco1` (stereo unspecified), the result was inactive.

For `Cc1cc(C)c2cc(CN(Cc3nnnn3Cc3ccc(F)cc3)C3CCCC3)c(=O)[nH]c2c1`, the call was inactive.

Consider `O=S(=O)(c1ccc(OCC(O)CN2CCN(c3ccccc3Cl)CC2)cc1)N1CCOCC1` (stereo unspecified), for which the outcome was inactive.

As to `COc1cccc(-n2c(SCC(=O)NC3CCCCC3)nc3n[nH]c(C)c3c2=N)c1`, the call was inactive.

With `CN(C)c1ccc(/C=C/C(=O)c2ccc(C(C)(C)C)cc2)cc1[N+](=O)[O-]`, the call was inactive.

`COc1ccc(-c2nc(CS(=O)CC(=O)NCc3ccccn3)c(C)o2)cc1` (stereo unspecified): the outcome was inactive.

Regarding `O=C(O)CC(Cn1cnnn1)c1ccccc1` (stereo unspecified), the outcome was inactive.

In the case of `C[C@@H](C(=O)Nc1ccc2ccccc2c1)[C@@H]1C[C@@]1(C)[C@@H](NC(=O)c1cccnc1)c1ccccc1`, the compound was called inactive.

`COC(=O)C1=C(C)N=C2SC(C)C(=O)N2C1/C=C/c1ccccc1` (stereo unspecified): the call was inactive.

On to `CCCc1nc2ccccc2c(=O)n1NC(=O)c1c(O)c2ccccc2[nH]c1=O`, for which the outcome was inactive.

(Values after PubChem BioAssay AID492980 (National Center for Advancing Translational Sciences (NCATS), 2010).)
